Source: PubChem BioAssay (NCATS)
Where “and” joins values, the source holds several entries; their conditions need not be identical. Equal entries are not always repeated. Results filed as inconclusive are left out. Calls of active or inactive are those of the source. Unless noted, the call rests on the fitted dose curve; in most records, active means well fitted curve in the direction sought with a large enough effect; inconclusive means small, poorly fitted or top-dose-only effect, or another doubt; inactive means no such curve, though single readings can be large; an effect the other way counts as inactive or inconclusive.

Key:
[1] = Cell Viability - BJ (AID 421; calls by dose curve;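 further: potency means the concentration at half of the fitted maximal effect; cells exposed to compound for 40 hours at 37 °C before readout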); details: BJ fibroblast viability, qHTS
How it was run: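 Cytotoxicity as drop in intracellular ATP (CellTiter-Glo, 20 min RT) after 40 hr compound exposure of BJ fibroblasts at 37 °C. Titrations scaled between DMSO and 100 uM tamoxifen, Hill-fitted for AC50.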

[2] = Cell Viability - Jurkat (AID 426;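 active means dose-dependent loss of cell ATP signal giving a full or clear fitted curve, ranked by lower potency value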;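 further: potency means the concentration at half of the fitted maximal effect; cells exposed to compound for 40 hours at 37 °C before ATP read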); details: qHTS
How it was run: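 Luminescent ATP read-out (CellTiter-Glo, 20 min at room temperature) after 40 hr compound exposure at 37 °C of Jurkat E6-1 cells, 5000/well. Decreased ATP taken as cytotoxicity; AC50 from standard Hill equation.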

[3] = Cell Viability - Hek293 (AID 427;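 active means compounds whose dose-response curve shows a full or clear partial loss of cell viability, called from curve shape rather than a numeric limit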;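 further: potency means the concentration at half of the fitted maximal effect; cells exposed to compound for 40 hours at 37 °C before reading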); details: qHTS
How it was run: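 Luminescent ATP content (CellTiter-Glo, 20 min at room temperature) was measured after a 40 hr, 37 °C compound exposure of HEK293 cells. AC50 values came from Hill-equation fits of qHTS concentration-response data normalized to DMSO and 100 uM tamoxifen.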

[4] = Cell Viability - SK-N-SH (AID 435; calls by dose curve;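 further: potency means the concentration at half of the fitted maximal effect; compound exposure lasted 40 h at 37 °C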); details: SK-N-SH neuroblastoma cell viability qHTS
How it was run: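 SK-N-SH human neuroblastoma cells (1500/well) were exposed to compounds in complete medium for 40 h at 37 °C, and intracellular ATP was then measured by CellTiter-Glo luminescence. AC50 was taken from Hill fits, normalized to DMSO and 100 uM tamoxifen.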

[5] = Cellular Toxicity (caspase-3) Jurkat (AID 655); details: Jurkat caspase-3 activation, luminescence; caspase-3 activation: at 92.2 µM (top of the series), DMSO = 0%, tamoxifen = 100%;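 further: cells exposed to compound for 16 h at 37 °C before reading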
How it was run: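 Jurkat cells (5000/well) in complete medium were treated with compounds for 16 hr at 37 °C, then Caspase-Glo 3/7 luminescence was read after 20 min at room temperature. Data normalized to DMSO (basal) and 100 uM tamoxifen (100%); AC50 from Hill fit.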

[6] = Cellular Toxicity (caspase-3) SHSY5Y (AID 657); details: SH-SY5Y caspase-3 activation, DMSO zero, 10 µM staurosporine = 100%; series mostly up to 91.7 µM
How it was run: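 SH-SY5Y human neuroblastoma cells (1500/well) were treated with compounds for 16 h at 37 °C, then Caspase-Glo 3/7 luminescence was read after 1 h at room temperature. Data normalized to DMSO and 10 uM staurosporine; AC50 from Hill fits.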

[7] = Cellular Toxicity (caspase-3) BJ (AID 658); details: BJ fibroblasts, luminescence, normalized: DMSO 0%, staurosporine 100%; series mostly up to 91.7 µM
How it was run: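 qHTS, BJ fibroblasts, 1000 cells/well; 5 hr preincubation, 16 hr compound, 37 °C; Caspase-Glo 3/7 reagent, 1 hr RT; luminescence. DMSO = 0%, 10 uM staurosporine = 100%. Hill-equation AC50.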

[8] = Cellular Toxicity (caspase-3) N2a (AID 665); details: N2a cells, luminescence, normalized: DMSO 0%, 10 µM staurosporine 100%; series mostly up to 92.2 µM;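 further: compound exposure lasted 16 h at 37 °C before readout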
How it was run: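 Luminescent Caspase-Glo 3/7 readout in N2a mouse neuroblastoma cells after 16 h compound exposure at 37 °C. Signal scaled to DMSO (basal) and 10 uM staurosporine (100%). Concentration-response fitted with Hill equation for AC50.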

[9] = Cellular Toxicity (caspase-3) Renal Proximal Tubule (AID 667); details: renal proximal tubule cells; series mostly up to 91.7 µM;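 further: cells exposed to compound for 16 hours at 37 °C before detection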
How it was run: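 Primary rat proximal tubule cells, 1000/well, 5 h plating at 37 °C, then compound 16 h at 37 °C. Caspase-Glo 3/7 reagent, 1 h RT, luminescence. Normalized to DMSO (basal) and 10 uM staurosporine (100%); Hill-fit AC50.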

[10] = MultiTox-Fluor Cytotoxicity Assay - LYMP1-001 - Dead Cells (AID 946); details: LYMP1-001 lymphoblastoid cells, dead-cell protease fluorescence; series mostly up to 92.2 µM
How it was run: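 Cytotoxicity as increased dead-cell protease fluorescence (bis-AAF-R110, 485/520 nm), read 60 min after MultiTox-Fluor reagent. Human lymphoblastoid line exposed 16 h; Hill-fitted AC50, with DMSO as 0% and 15 uM tetraoctylammonium bromide as 100%.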

[11] = Cell Viability - LYMP1-002 - Assay at 16 hr (AID 948); details: LYMP1-002 lymphoblastoid cell viability; series mostly up to 92.2 µM;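 further: 0% = DMSO alone and full effect = 92 µM tetraoctylammonium bromide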
How it was run: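 Human lymphoblastoid cells (LYMP1-002), 2500/well, were preincubated 5 hr at 37 C, then exposed to compounds for 16 hr at 37 C in complete medium. Cellular ATP was read by CellTiter-Glo luminescence after 30 min at room temperature; AC50 from Hill fits.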

[12] = MultiTox-Fluor Cytotoxicity Assay - LYMP1-003 - Dead Cells (AID 961); details: LYMP1-003 lymphoblastoid cells, dead-cell protease fluorescence; series mostly up to 92.2 µM; further: nearly all actives have a fitted effect of over 70% in size
How it was run: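 Dead-cell protease release, detected as bis-AAF-R110 fluorescence at 485/520 nm, was measured in LYMP1-003 cells after 16 h compound treatment at 37 C. AC50 values came from Hill-modeled qHTS curves normalized to DMSO (0%) and 15 uM tetraoctylammonium bromide (100%).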

[13] = Cell Viability - LYMP1-003 - Assay at 24 hr (AID 963); details: LYMP1-003 lymphoblastoid cell viability; series mostly up to 92.2 µM;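 further: plate controls were DMSO only for no effect and tetraoctylammonium bromide positive control for full effect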
How it was run: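 CellTiter-Glo luminescence (intracellular ATP) read after 24 hr, 37 C compound exposure of 2500 LYMP1-003 human lymphoblastoid cells/well in complete medium; qHTS concentration series; AC50 via standard Hill equation.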

[14] = Cell Viability - LYMP2-013 (AID 970); details: LYMP2-013 lymphoblastoid cells viability; series mostly up to 92.2 µM;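 further: 0% = DMSO only and full inhibition = tetraoctylammonium bromide control; nearly all actives have a fitted effect of over 55% in size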
How it was run: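 CellTiter-Glo luminescence (cellular ATP) read after 30 min at RT. Cells: human lymphoblastoid line, 2500/well, 24 hr compound exposure at 37 C. Tetraoctylammonium bromide positive control; AC50 via standard Hill fit of qHTS titrations.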

[15] = Cell Viability - LYMP2-016 (AID 984); details: LYMP2-016 lymphoblastoid cell viability, qHTS; series mostly up to 92.2 µM;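 further: cells exposed to compound for 24 hours at 37 °C; on the % scale 0 is the no-effect control and ±100 the full control effect; nearly all actives have a fitted effect of over 55% in size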
How it was run: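 Human lymphoblastoid cells (LYMP2-016), 2500/well in complete medium, preincubated 5 hr at 37 C, then compound-treated 24 hr at 37 C. Intracellular ATP read by CellTiter-Glo luminescence after 30 min at room temperature; AC50 from Hill-equation concentration-response fits.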

[16] = Cell Viability - LYMP1-002 - Assay at 24 hr (AID 993); details: LYMP1-002 lymphoblastoid cells viability; series mostly up to 92.2 µM; further: on the % scale 0 is the no-effect control and ±100 the full control effect
How it was run: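 CellTiter-Glo luminescence (intracellular ATP) after 24 h compound exposure, 37 C, in LYMP1-002 human lymphoblastoid cells; decreased ATP taken as cytotoxicity. AC50 from standard Hill fit of concentration-response curves.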

[17] = qHTS Assay for Identification of Small Molecule Inducers of Hypoxia Response (AID 2120; active means well fitted curve in the direction sought with a large enough effect in the signal ratio, with a control signal flat, not every such curve was filed as active; the % refers to the signal ratio; further: 0% is about no effect); details: hypoxia response reporter cells, beta-lactamase ratio readout; series mostly up to 104 µM
How it was run: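 Read-out: CCF4 FRET emission ratio 460nm/530nm (excitation 405nm), converted to %Activity, with AC50 fitted across a compound titration. ME-180 cells carried an HRE-driven beta-lactamase reporter; compound exposure 17 h, 37 degrees C.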

[18] = target: Peroxisome proliferator-activated receptor alpha (Homo sapiens) (UniProt Q07869); test: qHTS assay for small molecule agonists of the peroxisome proliferator-activated receptor alpha (PPARalpha) signaling pathway (AID 651778); details: PathHunter PPARalpha complementation, chemiluminescence, 6 h; stronger effect = higher value; further: % of control where 0% means no effect
How it was run: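 Enzyme-fragment complementation assay in which ligand-bound PPARalpha translocates and forms an active enzyme that generates chemiluminescence. Cells were plated overnight, exposed to compound for 6 hr at 37 C, and then given detection reagent for 60 min at room temperature.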

[19] = qHTS assay for cell viability of HEK293 cells (AID 743288); details: ATP luminescence (CellTiter-Glo), 18 h, stronger effect = lower value; further: on the % scale 0 is the no-effect control and ±100 the full control effect; nearly all actives have a fitted effect of over 50% in size
How it was run: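 After 18 h compound exposure at 37 C, parental HEK293 cells (2,000/well) are lysed with CellTiter-Glo and luminescence is read following 30 min at room temperature.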

[20] = qHTS assay for cell viability of the p53RE-bla HCT-116 cell line (AID 743292); details: p53RE-bla HCT-116 viability, ATP luminescence, 16 h; series mostly up to 95 µM; further: on the % scale 0 is the no-effect control and ±100 the full control effect; nearly all actives have a fitted effect of over 55% in size
How it was run: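 Luminescent ATP quantitation (CellTiter-Glo) served as the viability read-out; reagent was added after 16 h compound exposure at 37 C and read after 30 min at room temperature. Cells: p53RE-bla HCT-116, 4,000 per well.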

Chain of Peroxisome proliferator-activated receptor alpha (Homo sapiens) (Q07869 whole entry, looked up, the tested form may be a part): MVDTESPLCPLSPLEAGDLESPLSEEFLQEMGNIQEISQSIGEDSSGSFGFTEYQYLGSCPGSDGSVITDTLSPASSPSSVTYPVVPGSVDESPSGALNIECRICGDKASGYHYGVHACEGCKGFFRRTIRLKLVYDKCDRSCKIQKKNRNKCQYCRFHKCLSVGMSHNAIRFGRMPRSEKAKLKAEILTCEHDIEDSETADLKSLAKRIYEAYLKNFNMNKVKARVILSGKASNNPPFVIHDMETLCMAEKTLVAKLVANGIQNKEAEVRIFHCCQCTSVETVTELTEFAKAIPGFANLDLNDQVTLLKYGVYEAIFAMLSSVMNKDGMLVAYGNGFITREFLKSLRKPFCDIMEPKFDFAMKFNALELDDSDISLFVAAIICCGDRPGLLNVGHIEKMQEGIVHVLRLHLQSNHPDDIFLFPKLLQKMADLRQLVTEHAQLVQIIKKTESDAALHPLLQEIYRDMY

Nc1ccccc1-c1ccccc1
inactive: Potency [1] > 92 µM | Potency [2] > 92 µM | Potency [3] > 92 µM | Potency [4] > 92 µM | caspase-3 activation [5] 2.93% | outcome [6] | outcome [7] | outcome [8] | outcome [9] | outcome [10] | outcome [11] | Potency [12] | outcome [13] | Potency [14] | Potency [15] | Potency [16] | Potency [17] | max response [18] -2.98% | max response [19] 3.8% | Potency [20]

ClCCCCl
inactive: Potency [1] > 92 µM | Potency [2] > 92 µM | Potency [3] > 92 µM | Potency [4] > 92 µM | caspase-3 activation [5] 2.19% | outcome [6] | outcome [7] | outcome [8] | outcome [9] | outcome [10] | outcome [11] | Potency [12] | outcome [13] | Potency [14] | Potency [15] | Potency [16] | Potency [17] | max response [18] -2.57% | max response [19] 2.44% | Potency [20]

C=C(Cl)CSC(=S)N(CC)CC
inactive: Potency [1] > 92 µM | Potency [2] > 92 µM | Potency [3] > 92 µM | Potency [4] > 92 µM | caspase-3 activation [5] 1.37% | outcome [6] | outcome [7] | outcome [8] | outcome [9] | outcome [10] | outcome [11] | Potency [12] | outcome [13] | Potency [14] | Potency [15] | Potency [16] | Potency [17] | max response [18] 11.5% | max response [19] 5.22% | Potency [20]

S=c1[nH]c2ccccc2[nH]1
inactive: Potency [1] > 92 µM | Potency [2] > 92 µM | Potency [3] > 92 µM | Potency [4] > 92 µM | caspase-3 activation [5] -0.402% | outcome [6] | outcome [7] | outcome [8] | outcome [9] | outcome [10] | outcome [11] | Potency [12] | outcome [13] | Potency [14] | Potency [15] | Potency [16] | Potency [17] | max response [18] -5.62% | max response [19] 7.64% | Potency [20]

CCCCCOC(=O)c1ccccc1C(=O)OCCCCC
inactive: Potency [1] > 92 µM | Potency [2] > 92 µM | Potency [3] > 92 µM | Potency [4] > 92 µM | caspase-3 activation [5] 0.132% | outcome [6] | outcome [7] | outcome [8] | outcome [9] | outcome [10] | outcome [11] | Potency [12] | outcome [13] | Potency [14] | Potency [15] | Potency [16] | Potency [17] | max response [18] -4.34% and -0.557% | max response [19] 4.12% and -1.01% | Potency [20]

N#C/C(N)=C(/N)C#N
inactive: Potency [1] > 92 µM | Potency [2] > 92 µM | Potency [3] > 92 µM | Potency [4] > 92 µM | caspase-3 activation [5] 1.12% | outcome [6] | outcome [7] | outcome [8] | outcome [9] | outcome [10] | outcome [11] | Potency [12] | outcome [13] | Potency [14] | Potency [15] | Potency [16] | Potency [17] | max response [18] -0.162% | max response [19] -0.0232% | Potency [20]
